# D1 PAM: Potentiators of Human D1 Dopamine Receptor: qHTS. HEK293 TREx D1 cells, calcium flux, dopamine EC20 potentiation. potentiation, % at 10 µM. 0.036% of 360,000 active; in the data active = potentiation above about 30%; note: 0% is about no effect
# Target sequence (P21728 whole entry, looked up): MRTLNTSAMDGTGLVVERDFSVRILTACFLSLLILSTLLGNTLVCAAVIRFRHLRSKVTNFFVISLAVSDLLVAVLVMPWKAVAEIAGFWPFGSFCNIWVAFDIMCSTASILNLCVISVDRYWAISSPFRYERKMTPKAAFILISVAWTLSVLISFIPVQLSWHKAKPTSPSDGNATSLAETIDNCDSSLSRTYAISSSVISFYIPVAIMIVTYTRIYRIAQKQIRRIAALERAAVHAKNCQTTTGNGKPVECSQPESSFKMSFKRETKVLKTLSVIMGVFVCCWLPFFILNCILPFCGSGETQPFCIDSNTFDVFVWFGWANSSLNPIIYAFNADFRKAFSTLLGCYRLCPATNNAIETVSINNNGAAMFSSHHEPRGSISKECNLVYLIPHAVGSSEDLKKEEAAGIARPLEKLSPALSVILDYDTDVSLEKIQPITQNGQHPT
# D3 antag: qHTS of D3 Dopamine Receptor Antagonist: qHTS | D(3) dopamine receptor (Homo sapiens), P35462 | D3R cells, DiscoveRx beta-arrestin luminescence, antagonist mode; active compounds read low | max response, negative = inhibition, % | 2.5% of 360,000 active | AID 652054, 2013; in the data active = max response below about -50%; note: % is set by controls: 0 for no effect and ±100 for the full control effect
#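 Cells plated overnight at 1500 cells/well, then exposed to library compounds with dopamine controls for 90 minutes at 37 degrees C. DiscoveRx reagent added for 30–60 minutes at room temperature; luminescence read, quantitative HTS format.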
# D3 ag: qHTS of D3 Dopamine Receptor Agonist: qHTS; D(3) dopamine receptor (Homo sapiens), P35462; D3R DiscoveRx beta-arrestin cells, luminescence, 90 min; max activation, %; 0.58% of 410,000 active; in the data active = max activation above about 30%; note: 0% is about no effect
#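 Cells at 1500/well, incubated overnight, then treated with pinned compounds (dopamine as control) for 90 min at 37 degrees C. DiscoveRx reagent added for 30 - 60 minutes at room temperature; luminescence read.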
# D1 antag: Antagonist of Human D 1 Dopamine Receptor: qHTS | HEK293 TREx D1 cells, calcium flux, dopamine EC80; active compounds read low | AID 504652, 2011 | 3.2% of 360,000 active | activity change, negative = inhibition, % at 10 µM; in the data active = activity change below about -30%; note: % is set by controls: 0 for no effect and ±100 for the full control effect
#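 Allosteric or orthosteric antagonism assessed as attenuation of the calcium response to EC80 dopamine, added 180 s after compound, in induced HEK293 Trex D1 cells loaded with no-wash calcium dye.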
# D1 ag: Allosteric Agonists of the Human D1 Dopamine Receptor: qHTS; HEK293 T-REx D1 cells, calcium flux, agonist mode; activation, % at 2 µM; 1% of 360,000 active; in the data active = activation above about 30%; note: 0% is about no effect
#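 Tetracycline-induced HEK293 TREx D1 cells, force-coupled to calcium signalling, were dye-loaded with a no-wash calcium kit. Compound was pin-added after a 10 s baseline. Fluorescence was read kinetically at 1 cycle/s for 180 s, with calcium rises flagged as agonism.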
# Numbers without * were called inactive; · = not tested or not shown; ! = not active in a repeat. Most compounds without a hit are left out; they make up all but 6% or so of the library.
SMILES,D1 PAM,D3 antag,D3 ag,D1 antag,D1 ag
Clc1ccccc1OCCN1CCCCC1,-10.8,-79.8*,-21.9,-13.5,3.0
Cc1ccc(NC(=O)C2(C)CCN2C(=O)CC(c2ccccc2)c2ccccc2)cc1 (stereo not drawn),·,-24.7,66.9*,·,·
Cc1ccccc1C(=O)Nc1c(C(=O)N(CCN(C)C)Cc2ccco2)oc2ccccc12,-5.1,-13.4,-18.3,-11.0,9.9
CCOc1ccccc1Nc1nc2ccccc2c2nncn12,4.2,·,4.2,-1.0,2.0
O=C(NCCC1=CCCCC1)c1ccc(Cl)cc1,-6.0,·,·,-41.2*,18.7
COc1ccc(C2=CC(=O)N(Nc3ccccc3)C2=O)cc1,-5.1,-62.2*,-12.8,18.8,5.3
O=C(CSc1n[nH]c(-c2cccs2)n1)N1CCN(S(=O)(=O)c2ccccc2)CC1,-10.6,-3.1,1.5,-59.4*,6.5
O=C(NCCCCCCCN1CCCCCCC1)C(C1CCCCC1)C1CCCCC1,·,-64.6*,-28.7,·,·
Cc1ccc(-n2c(SCC(=O)N3CCC(C)CC3)nc3c([nH]c4ccccc43)c2=O)cc1,-3.2,·,-19.5,15.3,0.5
CNS(=O)(=O)c1cn(CC(=O)N2CCN(c3cccc(Cl)c3)CC2)cc1S(=O)(=O)NC,-0.1,·,-2.6,-2.7,-0.4
CCOC(=O)c1c(NC(=O)CC2Nc3cc(C)c(C)cc3NC2=O)sc(C)c1C (stereo not drawn),-0.6,-56.6*,-6.4,11.3,0.5
COc1cccc(-c2nc(CS(=O)(=O)CC(=O)NCc3ccc(C)cc3)c(C)o2)c1,-2.2,·,-7.8,-0.4,6.9
Cc1cccc(NC(=O)c2sc(-n3nc(C)c(CCC(C)C)c3C)nc2C)c1,0.1,·,2.2,-9.4,3.7
CN(Cc1ccccc1)C(=O)CN1C(=O)CSc2ccc(S(=O)(=O)N3CCOCC3)cc21,0.7,·,-5.6,-12.5,-1.7
Cc1ccc(Sc2ccc(CN3CCCCC3)cc2[N+](=O)[O-])cc1,-1.9,-106.0*,-0.7,-11.7,0.4
COc1ccc(OC)c(Nc2nc(=O)c3cccnc3s2)c1,7.6,-9.7,-3.8,3.6,2.3
Cc1nc(SCC(=O)N2CCCc3ccccc32)c2oc3ccccc3c2n1,-10.2,15.4,34.2*,1.8,-0.9
CCc1cccc(C)c1NC(=O)c1ccc(CN2CCc3ccccc3C2)cc1,-8.8,-72.3*,-21.3,-11.2,10.6
COCCCNC(=O)c1ccc(-n2nc(C(F)(F)F)cc2-c2cccs2)cc1,-6.6,-7.0,1.8,-1.6,10.6
CC(Sc1nnc2ccccn12)C(=O)Nc1ncc(Cl)cc1Cl (stereo not drawn),-2.4,-50.2*,-5.1,4.9,0.4
Cc1ccc(CC(CC(=O)O)C(=O)Nc2ccc(Cl)cc2)cc1 (stereo not drawn),-5.2,-3.8,1.8,-2.5,6.8
COc1ccc(-c2noc(CN(C(=O)c3ccc4c(c3)OCO4)C(C)C)n2)cc1,-7.0,9.1,90.9*,-11.0,12.4
O=C(NCCN1CCN(c2cccc(Cl)c2)CC1)C1COc2ccccc2C1 (stereo not drawn),-5.0,·,-9.6,-86.5*,7.8
CCN(C)C1CN(Cc2cn(Cc3cc(C)cc(C)c3)nn2)S(=O)(=O)C1 (stereo not drawn),·,0.0,5.0,·,·
COc1cc(/C=C2/SC(=S)N(CCC(=O)Nc3ccccc3)C2=O)cc(OC)c1OC,-5.0,-9.9,6.4,-0.1,29.4
SMILES,D1 PAM,D3 antag,D3 ag,D1 antag,D1 ag
CC1=C(C(=O)Nc2ccccc2)C(c2ccc(C(C)C)cc2)N2C(=O)CSC2=N1 (stereo not drawn),-0.6,-50.6*,5.2,3.8,0.8
O=C1NC(=O)[C@H]2[C@@H]1[C@@H]1C=C[C@H]2C1,·,·,3.3,·,·
N=c1oc2ccc(Br)cc2cc1C(=O)NCc1ccc(F)cc1,-0.2,-0.2,1.1,10.0,1.0
Cc1ccc(-c2nc(-c3cccs3)c(-c3cccs3)[nH]2)cc1,-3.1,·,-1.0,-33.0*,4.2
CC(=O)c1ccc(NC(=O)c2cn(C)c(=O)c3ccccc23)cc1,2.5,-4.9,-11.3,-7.3,-0.1
CC1CCC(NC(=O)c2ccc3c(c2)N(Cc2ccccc2)C(=O)c2ccccc2S3(=O)=O)CC1 (stereo not drawn),-3.1,·,-16.3,-0.1,8.4
Cc1cccc(C(=O)Nc2ccc(C(=O)OCc3cc(=O)n4nc(CC(C)C)sc4n3)cc2)c1,1.4,·,-8.0,-2.7,0.7
Cc1ccccc1C(=O)N1[C@@H](C(C)C)COc2cc(Br)ccc2S1(=O)=O,·,14.6,34.8*,·,·
CC(C)CCNC(=O)c1ccccc1SCC(=O)NC1CCCCCCC1,-3.9,-2.4,-8.4,-21.7,-0.2
CCCNC(=O)c1ccc2c(=O)c(O)c(-c3ccc(C)cc3)[nH]c2c1,-9.4,-8.7,14.6,-92.6*,6.2
Cc1cccc(Cn2c(CN3CCC(C(=O)NCCc4ccccc4)CC3)cc3ccccc32)c1,-1.9,·,-16.7,-0.6,7.9
Cc1ccc(C)c(NC(=O)CSc2cn(CC(=O)N3CCCC3)c3ccccc23)c1,-7.2,·,-12.8,-1.2,0.0
Cc1cccc(S(=O)Cc2ccc(C(=O)NC3CCN(Cc4ccccc4)CC3)o2)c1 (stereo not drawn),-2.8,-67.3*,-21.1,-9.8,2.6
NC(=O)NC(=O)C(c1ccccc1)N1CCN(S(=O)(=O)Cc2ccccc2)CC1 (stereo not drawn),·,3.9,-10.8,-31.4*,6.6
c1ccc(Cc2nnc3sc(-c4ccncc4)nn23)cc1,3.5,-28.8,-16.8,-33.0*,1.7
C=CCn1c(=O)c2ccc(C(=O)NCc3ccccc3)cc2n(Cc2ccc(C)cc2)c1=O,-3.6,4.0,2.6,-30.0*,-1.5
CC1CCN(C(=O)c2[nH]c(C(F)(F)F)nc2-c2ccccc2)CC1,·,-68.8*,8.3,·,·
O=C(Nc1ccc(F)cc1)C(CCc1ccccc1)N1CCN(c2ccncc2)CC1 (stereo not drawn),·,7.3,-4.3,·,·
O=C(O)COn1c(-c2ccccc2)nc2ccc(Cl)cc21,-4.2,2.8,2.0,-8.2,0.8
Oc1c(CN2CCOCC2)cc(-c2ccccc2)cc1CN1CCOCC1,·,-83.2*,-5.3,·,·
Cc1ccc(N2CCN(CCCCN3C(=O)C4CCCN4C3=O)CC2)cc1 (stereo not drawn),-7.9,-78.0*,-17.5,-16.5,3.4
COc1cccc(C(=O)Nc2ccc(Oc3cccc(C(F)(F)F)c3)nc2)c1,-4.5,-5.3,5.2,-42.4*,41.6*
O=C(c1[nH]c(C(F)(F)F)nc1-c1ccccc1)N1CCC(Cc2ccccc2)CC1,·,0.0,-8.0,·,·

# High-throughput results: PubChem BioAssay, National Center for Advancing Translational Sciences (NCATS)
